In PubChem BioAssay:
A number with no mark means an inactive call. How the calls were made is not given here.

These molecules were tested against Pantothenate synthetase (Mycobacterium tuberculosis (strain ATCC 25618 / H37Rv)) (UniProt P9WIL5) (assay: Recombinant Mtb pantothenate synthetase (PanC) inhibitors, coupled enzyme, confirmatory (AID 375;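 further: 0% = full reaction with vehicle and 100% = no enzyme background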)). Conditions: coupled enzyme assay; at 10 µM, hits give high values.
Pantothenate synthetase (Mycobacterium tuberculosis (strain ATCC 25618 / H37Rv)), sequence (P9WIL5 whole entry, looked up): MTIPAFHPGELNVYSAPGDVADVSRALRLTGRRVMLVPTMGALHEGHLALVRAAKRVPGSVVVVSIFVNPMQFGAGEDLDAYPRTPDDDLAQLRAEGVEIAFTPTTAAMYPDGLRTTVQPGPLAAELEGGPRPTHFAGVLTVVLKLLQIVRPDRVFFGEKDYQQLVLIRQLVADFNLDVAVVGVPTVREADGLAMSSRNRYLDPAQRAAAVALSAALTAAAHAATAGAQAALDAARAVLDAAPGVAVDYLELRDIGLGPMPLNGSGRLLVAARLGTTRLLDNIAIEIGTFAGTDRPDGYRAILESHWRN

Row | Compound | inhibition [%]
1 | Cc1nnc(NC(=O)Nc2cccc(Cl)c2)s1 | 0
2 | Cc1noc(/C=C/N(C)C)c1S(=O)(=O)N1CCCC(C(=O)N2CCc3ccccc32)C1 (stereo not given) | 10
3 | OCCn1c(CSc2nnc(-c3ccco3)n2-c2ccccc2)nc2ccc(Cl)cc21 | 2
4 | O=C1CCCC2=C1C1(CCCC1)N=C(Nc1nc3ccccc3s1)N2 | 10
5 | CNCCCN1c2ccccc2CCc2ccccc21 | 0
6 | O=C1CN(c2ccccc2F)C(=O)CN1c1ccccc1F | 0
7 | O=C(NCc1nnc(SCC(=O)N2CCCCCC2)o1)c1ccco1 | 8
8 | CCCC(=O)Nc1ccccc1NC(=O)CN(C)S(=O)(=O)c1ccc(C)cc1 | 2
9 | c1ccc(CCn2nnnc2CN2CCN(C3CCCC3)CC2)cc1 | 2
10 | O=C(CC(=O)c1cc(Cl)ccc1O)c1ccccc1 | 0
11 | CC(=O)CC(=O)Nc1ccccc1NC(C)=O | 3
12 | CCn1c(SCC(=O)c2ccc(OC)cc2)nnc1C(C)NC(=O)c1ccc(OC)cc1 (stereo not given) | 3
13 | O=C(CCC(=O)N(c1cccc(F)c1)C(C(=O)NC1CCCC1)c1ccncc1)Nc1cccnc1 (stereo not given) | 0
14 | O=C(C1CCCN(S(=O)(=O)c2cccs2)C1)N1CCc2ccccc2C1 (stereo not given) | 9
15 | N#Cc1nc(-c2ccccc2Cl)oc1N1CCOCC1 | 0
16 | COc1cc(C(=O)N2CCN(C(=O)CC(C)C)CC2)cc(OC)c1OC | 0
17 | COc1ccc(C)cc1NC(=O)COCC(=O)O | 0
18 | COc1ccc(-c2cc3nc(C)c(CCC(=O)NCc4ccco4)c(C)n3n2)c(OC)c1 | 0
19 | COc1ccc(-c2nc(CS(=O)CC(=O)N3CCCC3)c(C)o2)cc1 (stereo not given) | 0
20 | C=CCSc1nc2c(c(=O)[nH]c(=O)n2C)n1C(C)C | 0

Row | Compound | inhibition [%]
21 | CCN(CC)C(=O)COc1ccc2oc(C)c(C(=O)OC(C)C)c2c1 | 4
22 | COc1ccccc1CC(=O)Nc1ccc(OC)c(OC)c1 | 3
23 | Brc1ccc(-c2csc(/N=C/N3CCOCC3)n2)cc1 | 3
24 | COc1ccc(CCNC(=O)C2CCN(C(=O)N(C)C)CC2)cc1OC | 0
25 | CCOc1ccccc1CN(Cc1ccco1)S(=O)(=O)c1ccc(-n2cnnn2)c(OC)c1 | 8
26 | CCOc1cc(C(=O)N(C)Cc2cc3ccccc3[nH]c2=O)cc(OCC)c1OCC | 7
27 | CS(=O)(=O)N(CC(=O)N1CCc2ccccc2C1)c1ccc2c(c1)OCO2 | 0
28 | Nc1cccc2c1C(=O)N(c1ccccc1)C2=O | 0
29 | CCOc1ccc(C(=O)N(CN2CCCC2=O)c2ccc(C)cc2)cc1 | 0
30 | CN1CCCC(OC(=O)COc2ccc(Br)cc2)C1 (stereo not given) | 3
31 | COC(=O)c1ccc(CNC(=O)COc2ccccc2Br)o1 | 5
32 | CC(=O)c1c(C)[nH]c(C(=O)Nc2ccc3c(c2)OCCO3)c1C | 3
33 | O=C(NCc1cccnc1)/C(=N\O)c1ccccc1 | 0
34 | COC(=O)c1ccccc1NC(=O)CSc1nc2c(c(=O)n(C)c(=O)n2C)n1C | 3
35 | CC(C)(C)c1ccc(O)c(N)c1 | 2
36 | FC(F)(F)c1cccc(N2CCN(Cc3cccnc3)CC2)c1 | 4
37 | CSCCC(NC(=O)c1ccco1)C(=O)O (stereo not given) | 0
38 | CCOc1ccc(N(C(C)=O)C2C=CS(=O)(=O)C2)cc1 (stereo not given) | 0
39 | COCCCN(C(C)=O)c1nc(-c2ccccc2)cs1 | 0
40 | CCS(=O)(=O)N1CCC(C(=O)NCCc2ccc(C)cc2)CC1 | 0
